Laboratory results reported in PubChem BioAssay (NCI).
Compounds without any hit were thinned out: in the full panel of roughly 83,000, 20% have a hit.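 96-well plates, one dose, 48 hours. Percent growth reported; active if below 10.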 A number with no mark means an inactive call. Active and inactive are the calls of the source.

Assays:
Assay in all cases: NCI-60 one-dose screen, 48 h (100 = growth as untreated, 0 = no growth, -100 = all killed)
Settings in all cases: 10 µM unless noted
SR leukemia = tested on: SR leukemia
RPMI-8226 leukemia = tested on: RPMI-8226 leukemia
OVCAR-8 ovarian = tested on: OVCAR-8 ovarian
OVCAR-5 ovarian = tested on: OVCAR-5 ovarian
OVCAR-4 ovarian = tested on: OVCAR-4 ovarian
SK-OV-3 ovarian = tested on: SK-OV-3 ovarian
IGROV1 ovarian = tested on: IGROV1 ovarian
OVCAR-3 ovarian = tested on: OVCAR-3 ovarian
HS 578T breast = tested on: HS 578T breast
NCI/ADR-RES ovarian = tested on: NCI/ADR-RES ovarian
T-47D breast = tested on: T-47D breast
BT-549 breast = tested on: BT-549 breast
MDA-MB-435 melanoma = tested on: MDA-MB-435 melanoma
SW-620 colon = tested on: SW-620 colon
MCF7 breast = tested on: MCF7 breast
HCT-116 colon = tested on: HCT-116 colon
HCC-2998 colon = tested on: HCC-2998 colon
KM12 colon = tested on: KM12 colon

Which growth (SR leukemia) does the source give for `CCN(CC)CCn1c2ccc(O)cc2c2sc3cc(O)ccc3c(=O)c21` here?
Its growth is 5.78% (active).

What about the growth (RPMI-8226 leukemia) of the same compound?
The growth was 28.3%.

What about the growth (OVCAR-8 ovarian) of the same compound?
Its growth is 31.4%.

And the growth (OVCAR-5 ovarian)?
The growth was 54%.

What about the growth (OVCAR-4 ovarian) of the same compound?
Its growth is 46.6%.

What about the growth (SK-OV-3 ovarian) of the same compound?
The growth was 48.7%.

What about the growth (IGROV1 ovarian) of the same compound?
Its growth is 15.4%.

And the growth (OVCAR-3 ovarian)?
Its growth is 41%.

What about the growth (HS 578T breast) of the same compound?
The growth was 64.5%.

What about the growth (NCI/ADR-RES ovarian) of the same compound?
The growth was 61.1%.

What about the growth (T-47D breast) of the same compound?
The growth was 50.4%.

And the growth (BT-549 breast)?
The growth was 62.1%.

And the growth (MDA-MB-435 melanoma)?
The growth was 40.5%.

And the growth (SW-620 colon)?
The growth was 15.5%.

What about the growth (MCF7 breast) of the same compound?
Its growth is 8.08% (active).

And the growth (HCT-116 colon)?
Its growth is 12.1%.

What about the growth (HCC-2998 colon) of the same compound?
Its growth is 42.3%.

What about the growth (KM12 colon) of the same compound?
The growth was 29.4%.

How did the growth (SR leukemia) turn out when `COc1ccc(/C=N/C2=C(C#N)C(c3ccccc3)c3ccc4ccccc4c3O2)cc1` (configuration not stated) was run?
The growth was 23.6%.

What about the growth (RPMI-8226 leukemia) of the same compound?
Its growth is 8.19% (active).

What about the growth (OVCAR-8 ovarian) of the same compound?
Its growth is 14.1%.

What about the growth (OVCAR-5 ovarian) of the same compound?
The growth was 26.7%.

And the growth (OVCAR-4 ovarian)?
Its growth is 56.6%.

What about the growth (SK-OV-3 ovarian) of the same compound?
Its growth is 21.6%.

What about the growth (IGROV1 ovarian) of the same compound?
Its growth is 26.2%.

What about the growth (OVCAR-3 ovarian) of the same compound?
The growth was 2.08% (active).

And the growth (HS 578T breast)?
Its growth is 29.8%.

And the growth (NCI/ADR-RES ovarian)?
Its growth is 4.68% (active).

And the growth (T-47D breast)?
The growth was 46.7%.

What about the growth (BT-549 breast) of the same compound?
Its growth is 12.9%.

And the growth (MDA-MB-435 melanoma)?
Its growth is -56.3% (active).

What about the growth (SW-620 colon) of the same compound?
Its growth is 24.3%.

And the growth (MCF7 breast)?
The growth was 12.2%.

What about the growth (HCT-116 colon) of the same compound?
Its growth is 10.3%.

What about the growth (HCC-2998 colon) of the same compound?
The growth was -6.81% (active).

And the growth (KM12 colon)?
The growth was 17.5%.

What does the source list for `Cc1c[n+](Cc2ccc3ccccc3c2)cn1Cc1ccc2ccccc2c1`?
growth (SR leukemia): -47.2% (active); growth (RPMI-8226 leukemia): -42.4% (active); growth (OVCAR-8 ovarian): 2.04% (active); growth (OVCAR-5 ovarian): 27.1%; growth (OVCAR-4 ovarian): -7.39% (active); growth (SK-OV-3 ovarian): 35.3%; growth (IGROV1 ovarian): -16.3% (active); growth (OVCAR-3 ovarian): -2.44% (active); growth (HS 578T breast): 46.8%; growth (NCI/ADR-RES ovarian): 101%; growth (T-47D breast): -8.03% (active); growth (BT-549 breast): -2.98% (active); growth (MDA-MB-435 melanoma): -20.9% (active); growth (SW-620 colon): 36.8%; growth (MCF7 breast): 18.5%; growth (HCT-116 colon): 23.2%; growth (HCC-2998 colon): 14.8%; growth (KM12 colon): -44.7% (active)

How did the growth (SR leukemia) turn out when `O=C(c1ccncc1)N1N=C(c2ccc(Cl)cc2)C[C@H]1c1cn(-c2ccccc2)nc1-c1ccccc1` was run?
The growth was 91.1%.

And the growth (RPMI-8226 leukemia)?
The growth was 105%.

What about the growth (OVCAR-8 ovarian) of the same compound?
The growth was 74.6%.

What about the growth (OVCAR-5 ovarian) of the same compound?
Its growth is 105%.

And the growth (OVCAR-4 ovarian)?
The growth was 82.6%.

And the growth (SK-OV-3 ovarian)?
The growth was 83.4%.

What about the growth (IGROV1 ovarian) of the same compound?
The growth was 99.4%.

What about the growth (OVCAR-3 ovarian) of the same compound?
Its growth is 94.7%.

What about the growth (HS 578T breast) of the same compound?
Its growth is 87.2%.

What about the growth (NCI/ADR-RES ovarian) of the same compound?
The growth was 87%.

What about the growth (T-47D breast) of the same compound?
Its growth is 87.6%.

And the growth (BT-549 breast)?
Its growth is 92.5%.

And the growth (MDA-MB-435 melanoma)?
The growth was 89.3%.

What about the growth (SW-620 colon) of the same compound?
Its growth is 101%.

What about the growth (MCF7 breast) of the same compound?
Its growth is 74.8%.

What about the growth (HCT-116 colon) of the same compound?
Its growth is 73.5%.

What about the growth (HCC-2998 colon) of the same compound?
Its growth is 92.2%.

And the growth (KM12 colon)?
The growth was 86.1%.

For `CCCCCCCCCCC(CN(CC)CC)C(O)c1ccccc1` (configuration not stated), which growth (SR leukemia) is on record?
Its growth is -17.6% (active).

And the growth (RPMI-8226 leukemia)?
The growth was 9.59% (active).

What about the growth (OVCAR-8 ovarian) of the same compound?
The growth was 53.6%.

What about the growth (OVCAR-5 ovarian) of the same compound?
Its growth is 49.7%.

And the growth (OVCAR-4 ovarian)?
The growth was 47.5%.

And the growth (SK-OV-3 ovarian)?
Its growth is 54.9%.

And the growth (IGROV1 ovarian)?
Its growth is 40.7%.

What about the growth (OVCAR-3 ovarian) of the same compound?
Its growth is 37.7%.

What about the growth (HS 578T breast) of the same compound?
Its growth is 45%.

What about the growth (NCI/ADR-RES ovarian) of the same compound?
Its growth is 33.6%.

What about the growth (T-47D breast) of the same compound?
Its growth is 3.27% (active).

What about the growth (BT-549 breast) of the same compound?
The growth was 61.7%.

What about the growth (MDA-MB-435 melanoma) of the same compound?
The growth was -25.1% (active).

And the growth (SW-620 colon)?
Its growth is 32.1%.

What about the growth (MCF7 breast) of the same compound?
Its growth is 1.87% (active).

And the growth (HCT-116 colon)?
Its growth is 20.7%.

And the growth (HCC-2998 colon)?
Its growth is -19.4% (active).

What about the growth (KM12 colon) of the same compound?
The growth was 8.29% (active).

`CCCOC(=O)Nc1nc2ccc(SCC(C)C)cc2s1` was tested. Which growth (SR leukemia) did it give?
Its growth is 14.3%.

And the growth (RPMI-8226 leukemia)?
Its growth is 28.4%.

What about the growth (OVCAR-8 ovarian) of the same compound?
The growth was 60.5%.

What about the growth (OVCAR-5 ovarian) of the same compound?
The growth was 60.1%.

What about the growth (OVCAR-4 ovarian) of the same compound?
Its growth is 61.2%.

And the growth (SK-OV-3 ovarian)?
The growth was 48.5%.

And the growth (IGROV1 ovarian)?
Its growth is 55.4%.

What about the growth (OVCAR-3 ovarian) of the same compound?
Its growth is 15.6%.

And the growth (HS 578T breast)?
Its growth is 65.3%.

What about the growth (NCI/ADR-RES ovarian) of the same compound?
Its growth is 16.1%.

What about the growth (T-47D breast) of the same compound?
The growth was 37.8%.

What about the growth (BT-549 breast) of the same compound?
The growth was 52.3%.

What about the growth (MDA-MB-435 melanoma) of the same compound?
The growth was -7.7% (active).

What about the growth (SW-620 colon) of the same compound?
Its growth is 33.8%.

And the growth (MCF7 breast)?
Its growth is 19.7%.

And the growth (HCT-116 colon)?
Its growth is 34.6%.

And the growth (HCC-2998 colon)?
Its growth is 77.1%.

And the growth (KM12 colon)?
Its growth is 38.8%.

Which results are given for `CCC(C)(C)C(=O)O[C@H]1C[C@@H](C)C=C2C=C[C@H](C)[C@H](CC[C@@H]3CC(SCCN)CC(=O)O3)[C@H]21` (some centres not stated)?
growth (SR leukemia): 23.3%; growth (RPMI-8226 leukemia): 6.62% (active); growth (OVCAR-8 ovarian): 88.1%; growth (OVCAR-5 ovarian): 99.1%; growth (OVCAR-4 ovarian): 101%; growth (SK-OV-3 ovarian): 102%; growth (IGROV1 ovarian): 98.6%; growth (OVCAR-3 ovarian): 90.9%; growth (HS 578T breast): 98.9%; growth (NCI/ADR-RES ovarian): 96.7%; growth (T-47D breast): 89.8%; growth (BT-549 breast): 78.7%; growth (MDA-MB-435 melanoma): 93.3%; growth (SW-620 colon): 81.8%; growth (MCF7 breast): 79.9%; growth (HCT-116 colon): 37.5%; growth (HCC-2998 colon): 73.6%; growth (KM12 colon): 88.2%

For `Nc1ncc(-c2ccc3ncnc(Nc4cccc(Cl)c4)c3c2)cn1`, which growth (SR leukemia) is on record?
The growth was 33.6%.

What about the growth (RPMI-8226 leukemia) of the same compound?
The growth was 44.5%.

And the growth (OVCAR-8 ovarian)?
The growth was 46.8%.

And the growth (OVCAR-5 ovarian)?
The growth was 26.4%.

What about the growth (OVCAR-4 ovarian) of the same compound?
Its growth is 70%.

What about the growth (SK-OV-3 ovarian) of the same compound?
The growth was -10% (active).

And the growth (IGROV1 ovarian)?
The growth was 5.88% (active).

And the growth (OVCAR-3 ovarian)?
The growth was 27.3%.

And the growth (HS 578T breast)?
The growth was 16.4%.

What about the growth (NCI/ADR-RES ovarian) of the same compound?
Its growth is 52.2%.

What about the growth (T-47D breast) of the same compound?
Its growth is -20.1% (active).

What about the growth (BT-549 breast) of the same compound?
Its growth is 46.5%.

And the growth (MDA-MB-435 melanoma)?
Its growth is 55.6%.

And the growth (SW-620 colon)?
Its growth is 91.4%.

What about the growth (MCF7 breast) of the same compound?
Its growth is 24.2%.

What about the growth (HCT-116 colon) of the same compound?
The growth was 66.4%.

What about the growth (HCC-2998 colon) of the same compound?
The growth was 60.5%.

What about the growth (KM12 colon) of the same compound?
The growth was 67.5%.

How did the growth (SR leukemia) turn out when `COc1cc(/C=C2/C=C(c3ccccc3)N(CCc3ccc(S(N)(=O)=O)cc3)C2=O)cc(OC)c1OC` was run?
Its growth is 82.4%.

And the growth (RPMI-8226 leukemia)?
Its growth is 66.8%.

And the growth (OVCAR-8 ovarian)?
The growth was 91.6%.

What about the growth (OVCAR-5 ovarian) of the same compound?
The growth was 118%.

And the growth (OVCAR-4 ovarian)?
Its growth is 101%.

What about the growth (SK-OV-3 ovarian) of the same compound?
Its growth is 103%.

What about the growth (IGROV1 ovarian) of the same compound?
The growth was 101%.

And the growth (OVCAR-3 ovarian)?
Its growth is 110%.

What about the growth (HS 578T breast) of the same compound?
The growth was 98.2%.

What about the growth (NCI/ADR-RES ovarian) of the same compound?
The growth was 99.6%.

What about the growth (T-47D breast) of the same compound?
The growth was 83.5%.

What about the growth (BT-549 breast) of the same compound?
The growth was 94.4%.

And the growth (MDA-MB-435 melanoma)?
The growth was 106%.

What about the growth (SW-620 colon) of the same compound?
The growth was 102%.

And the growth (MCF7 breast)?
Its growth is 87.8%.

And the growth (HCT-116 colon)?
The growth was 84.7%.

And the growth (HCC-2998 colon)?
The growth was 105%.

And the growth (KM12 colon)?
The growth was 105%.
